Sampled rows, rich in hits. Any-hit rate of the full collection: about 4.8%.
PfHsp90 set2 = inhibits growth of yeast expressing Plasmodium falciparum Hsp90; AID 504621; S. cerevisiae expressing PfHsp90, BacTiter-Glo ATP, 48 h; yeast lacking PDR1 and PDR3 efflux regulators; inhibition, % at 9.4 µM; 310,000 tested, 0.32% active;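 active means every replicate shows inhibition above about 80%, whatever the replicate mean, limit read from the data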;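 further: 0% = DMSO neutral controls and 100% = 20 µM radicicol positive controls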
tim10-1 inh = tim10-1 yeast growth inhibition. S. cerevisiae tim10-1 ts strain growth, BacTiter-Glo, 24 h. inhibition, % at 20 µM. 330,000 tested, 2.2% active;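 active means inhibition of at least 40%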;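 further: mutant grown at 25 °C; 0% = DMSO wells with yeast and 100% = wells holding no yeast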
SKKanGAS inh = SKKanGAS growth inhibition; 300,000 tested, 1.3% active; S. pyogenes SKKanGAS, kanamycin growth, BacTiter-Glo, 6 h; inhibition, % at 7.5 µM;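 active means mean replicate score, as percent of positive control median, at least 50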;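 further: strain carries kanamycin resistance gene driven by streptokinase promoter and grows in 40 µg/ml kanamycin; loss of luminescence reflects streptokinase promoter inhibition or plain growth inhibition; 0% = median of DMSO wells and 100% = positive control at its reference dose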
tim23-1 inh = growth inhibitors of tim23-1 mutant yeast; S. cerevisiae tim23-1 growth, BacTiter-Glo luminescence, 24 h; inhibition, % at 20 µM; 330,000 tested, 1.3% active; AID 463212;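 active means growth inhibition of the mutant yeast at or above 50%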;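 further: temperature-sensitive mutant grown at 25 °C; plate controls were DMSO-treated mutant yeast for no effect and medium wells lacking yeast for full effect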
NALP1 inh = NALP1 inhibition; AID 2071; 280,000 tested, 0.61% active; S. cerevisiae NALP1/ASC/caspase-1 growth, X-gal OD620, 72 h; inhibition, % at 10 µM; in the data active means inhibition mostly above about 24%, no sharp cut-off; inactive means mostly below about 32%
TIM10 inh = TIM10 yeast growth inhibition; AID 463195; 330,000 tested, 1.4% active; inhibition, % at 10 µM; S. cerevisiae TIM10 strain growth, BacTiter-Glo luminescence, 24 h;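 active means inhibition of 40% or more at the single tested concentration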;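 further: wild-type TIM10 isogenic control strain grown at permissive 25 °C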
tim10-1 conf = tim10-1 yeast growth inhibition, confirmed; AID 463213; inhibition, % at 20 µM; shares compounds with tim10-1 inh; 7,400 tested, 56% active; S. cerevisiae tim10-1 ts strain growth, BacTiter-Glo, 24 h;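 active means inhibition of yeast growth at or above a set limit in either of two repeat tests at 20 µM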;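 further: tim10-1 mutant grown at permissive 25 °C to find synthetic lethal compounds; 0% = DMSO yeast wells and 100% = medium wells without yeast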
The depositor's hits bear a star; . = no result given.

SMILES	PfHsp90 set2	tim10-1 inh	SKKanGAS inh	tim23-1 inh	NALP1 inh	TIM10 inh	tim10-1 conf
CC(C)[C@H](NC(=O)C1CCN(S(=O)(=O)c2ccccc2)CC1)C(=O)NCc1ccccn1	-7	16	-4	10	-9	-6	.
CC1CCC(NC(=O)CCCn2sc3ccccc3c2=O)CC1 (stereo not given)	10	41*	-1	39	1	2	1
Cc1ccc2c(CC(=O)O)coc2c1C	26	41*	-3	24	11	-13	17
Cc1ccc2occ(/C=C/C(=O)c3ccccc3O)c(=O)c2c1	-30	48*	-6	38	4	17	33*
O=C1CC(N2CCN(c3ccc(F)cc3)CC2)C(=O)N1c1ccc(F)cc1 (stereo not given)	-6	1	5	11	13	3	.
O=C(c1cccc(F)c1)N1CCN(c2cccc(C(F)(F)F)c2)CC1	16	32	-8	29	-10	20	.
O=C(COc1ccc(S(=O)(=O)NC2CCCCC2)cc1)N1CCN(c2cccc(Cl)c2)CC1	23	46*	1	25	14	18	21
Cc1nnc(SCc2cc(=O)oc3ccc4ccccc4c23)n1Cc1ccccc1	3	46*	6	44	37	15	24
CSc1ccccc1NC(=S)N/N=C/c1cccn1Cc1ccc(F)cc1	-63	44*	44	12	-8	23	30
C[C@@H]1CC=C[C@H]2[C@H]1C(=O)N(Cc1ccccc1)[C@H]2c1ccc(F)c(/C=C/c2ccccc2)c1	1	8	33	19	2	0	.
Cc1ccc(C2=N/C(=C/N3CCOCC3)C(=O)O2)cc1	-48	7	-6	7	12	9	.
CCc1ccc(C(C)NC(=S)NCc2ccc(F)cc2)cc1 (stereo not given)	21	31	3	17	11	0	.
Cc1cc(-c2ccccc2)nc(N/N=C/c2ccccc2)n1	-22	41*	-4	37	13	37	18
O=C1C2ON(c3ccc(Cl)cc3)C(c3ccco3)C2C(=O)N1c1ccccc1 (stereo not given)	-20	44*	2	34	12	7	35*
CCc1nc2ccc(C(=O)N3CCN(c4cccc(OC)c4)CC3)cc2nc1CC	-14	46*	1	39	24	24	13
Clc1ccc2ncc(-c3nnnn3-c3ccccc3)c(-c3ccccc3)c2c1	-37	44*	2	48	11	30	36*
Cc1ccc(C(C)(C)C)cc1S(=O)(=O)Nc1nc2ccccc2nc1Cl	-15	41*	21	44	-14	18	40*
Cc1ccccc1OCc1n[nH]c(=S)n1Cc1ccccc1	-41	47*	-15	36	14	24	22
c1ccc(C(NCCNC(c2ccccc2)c2ccccc2)c2ccccc2)cc1	-16	43*	105*	21	15	19	19
c1ccc(CN2CCN(c3nc(-c4ccccc4)nc4ccccc34)CC2)cc1	-13	40	32	9	45	18	.
O=C(NNC(=S)NC(=O)c1ccc(F)cc1)c1ccncc1	1	-8	.	-13	.	-14	.
COc1ccc(C2CC(c3ccc(Cl)cc3)Nc3nc(NC(=O)c4ccco4)nn32)cc1 (stereo not given)	5	.	20	.	-60	.	.
COc1ccc(CC(=O)N/N=C/c2ccc(Cl)s2)cc1OC	3	50*	-4	29	15	26	24
COc1ccc(CN(C2CCCC2)S(=O)(=O)c2ccc(-n3cnnn3)cc2)cc1	-17	40*	5	34	6	34	35*
CCN(C(=O)CSc1ncccn1)c1c(N)n(Cc2ccccc2)c(=O)[nH]c1=O	.	3	.	12	.	7	.
CC(Oc1ccc(Br)cc1Br)C(=O)Nc1cccnc1 (stereo not given)	25	16	.	32	9	-4	.
Cc1cc(C)cc(-n2c(C)cc(C(=S)N3CCOCC3)c2C)c1	1	24	-7	31	.	37	.
O=C(Nc1ccon1)Nc1ccc(Cl)cc1Cl	-4	33	18	28	9	30	.

Bioassay records deposited in PubChem BioAssay by several laboratories.
